AmpC no deterg = qHTS Inhibitors of AmpC Beta-Lactamase (assay without detergent). AmpC nitrocefin hydrolysis, absorbance 480 nm, 0.0001% Triton. P00811. AID 485341, 2010. 330,000 compounds, 0.52% hits. Potency, µM (top dose mostly 57.1 µM), without a hit: at the top dose activity change, negative = inhibition, most hits filed as inhibitors;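 further: plate controls were no compound for no effect and no enzyme for full effect; nearly all actives have a fitted effect of over 20% in size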
Target sequence (P00811 whole entry, looked up): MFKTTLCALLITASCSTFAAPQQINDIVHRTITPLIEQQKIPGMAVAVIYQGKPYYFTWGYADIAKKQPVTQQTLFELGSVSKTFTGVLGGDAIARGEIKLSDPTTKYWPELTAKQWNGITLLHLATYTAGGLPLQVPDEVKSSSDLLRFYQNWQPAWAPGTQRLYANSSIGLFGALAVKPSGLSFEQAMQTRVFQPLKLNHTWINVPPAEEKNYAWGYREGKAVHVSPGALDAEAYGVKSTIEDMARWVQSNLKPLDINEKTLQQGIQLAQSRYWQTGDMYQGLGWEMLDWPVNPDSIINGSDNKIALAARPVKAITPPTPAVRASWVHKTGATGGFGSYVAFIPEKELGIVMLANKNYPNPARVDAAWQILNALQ
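AmpC (5.3 nM in the dispensed reagent) in 20 mM phosphate pH 7.0 with 0.01% (detergent screen) or 0.0001% Triton X-100 was preincubated with compounds for 15 min at room temperature. Nitrocefin was then added from an 800 uM solution, and hydrolysis was followed at 480 nm.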
SARS PLpro yeast = qHTS of Yeast-based Assay for SARS-CoV PLP | S. cerevisiae expressing SARS-CoV PLpro, growth rescue | 330,000 compounds, 0.19% hits | AID 485353, 2010 | Potency, µM (doses to about 32.9 µM), for inactives: top-dose activity, positive = growth rescue, actives largely listed as activators; calls by dose curve; further: 0% is about no effect; nearly all actives have a fitted effect of over 55% in size
NS1 inh = qHTS Assay for Inhibitors of Influenza NS1 Protein Function; Potency, µM (doses to about 46.1 µM), inactives show at the highest dose activity, positive = more growth; 270,000 compounds, 0.4% hits; calls by dose curve; further: actives are rising curves; nearly all actives have a fitted effect of over 50% in size
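Recovery from NS1-induced slow growth read by OD600 in budding yeast switched to galactose assay medium (pH 6.0, -URA) at 1:100 dilution. Compound 23 nl per well; the matching strain lacking NS1 serves as control.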
Giardia FBPA inh-1 = qHTS Assay for Inhibitors of Fructose-1,6-bisphosphate Aldolase from Giardia Lamblia. purified Giardia FBPA. AID 2451, 2010. 290,000 compounds, 0.71% hits. Potency, µM (doses to about 59.6 µM), for the others: at the highest dose activity, negative = inhibition, most hits filed as inhibitors; further: on the % scale 0 is the no-effect control and ±100 the full control effect; nearly all actives have a fitted effect of over 55% in size
Target sequence (A8B2U2 whole entry, looked up): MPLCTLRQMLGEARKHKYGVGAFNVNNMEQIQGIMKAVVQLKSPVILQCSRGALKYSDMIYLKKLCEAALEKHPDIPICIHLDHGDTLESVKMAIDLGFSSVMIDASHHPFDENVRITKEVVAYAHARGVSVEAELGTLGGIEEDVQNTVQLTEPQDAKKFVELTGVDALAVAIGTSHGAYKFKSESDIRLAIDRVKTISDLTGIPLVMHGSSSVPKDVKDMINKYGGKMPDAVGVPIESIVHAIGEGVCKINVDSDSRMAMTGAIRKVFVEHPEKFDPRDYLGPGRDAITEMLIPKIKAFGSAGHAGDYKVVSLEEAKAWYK
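40 nM FBPA preincubated 10 min at RT with compound (up to 57.5 uM final), then substrate plus GAPDH/TPI/NAD/arsenate coupling and diaphorase/resazurin added. Fluorescence read after 20 min at RT, 525/598 nm.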
AmpC inh detg = qHTS Inhibitors of AmpC Beta-Lactamase (assay with detergent) | P00811 | AmpC hydrolysis of nitrocefin, absorbance 480 nm, 0.01% Triton | Potency, µM (series often up to 114 µM), inactives show top-dose activity change, negative = inhibition, actives largely listed as inhibitors | 370,000 compounds, 0.041% hits;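 further: 0% = no-compound wells and -100% = no-enzyme wells; nearly all actives have a fitted effect of over 25% in size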
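AmpC (5.3 nM in the dispensed reagent) in 20 mM phosphate pH 7.0 with 0.01% (detergent screen) or 0.0001% Triton X-100 was preincubated with compounds for 15 min at room temperature. Nitrocefin was then added from an 800 uM solution, and hydrolysis was followed at 480 nm.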
Giardia growth = qHTS Assay for Inhibitors of Fructose-1,6-bisphosphate Aldolase from Giardia Lamblia: Giardia lamblia growth inhibition; shares compounds with Giardia FBPA inh-1; Giardia lamblia trophozoite growth inhibition; Potency, µM (series often up to 57.5 µM), inactives show at the highest dose activity change, negative = inhibition, actives largely listed as inhibitors; 1,500 compounds, 5% hits; AID 2785, 2010;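 further: trophozoites exposed to compound for 48 h at 37 °C; on the % scale 0 is the no-effect control and ±100 the full control effect; nearly all actives have a fitted effect of over 70% in size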
Mammalian tox = qHTS Assay for Inhibitors of Fructose-1,6-bisphosphate Aldolase from Giardia Lamblia: Mammalian cellular toxicity. mammalian cell viability counter-screen, qHTS. shares compounds with Giardia FBPA inh-1. Potency, µM (top dose mostly 57.5 µM), for the others: at the top dose viability change, negative = toxicity, hits mostly inhibitors. 1,500 compounds, 4% hits;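 further: Chinese hamster ovary cells used as mammalian cytotoxicity surrogate; viability measured as cellular ATP by luminescence; compound exposure lasted 48 h before reading; on the % scale 0 is the no-effect control and ±100 the full control effect; nearly all actives have a fitted effect of over 60% in size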
Giardia FBPA inh-2 = qHTS Assay for Inhibitors of Fructose-1,6-bisphosphate Aldolase from Giardia Lamblia: Primary screen confirmation. shares compounds with Giardia FBPA inh-1. purified Giardia aldolase enzyme activity, qHTS. Potency, µM (titrated, usually from 57.5 µM), without a hit: top-dose activity change, negative = inhibition, usual class: inhibitors. 1,500 compounds, 5% hits; further: on the % scale 0 is the no-effect control and ±100 the full control effect; nearly all actives have a fitted effect of over 45% in size
Rabbit FBPA inh = qHTS Assay for Inhibitors of Fructose-1,6-bisphosphate Aldolase from Giardia Lamblia: Rabbit FBPA Selectivity | Potency, µM (series often up to 57.5 µM), for the others: top-dose activity, negative = inhibition, most hits filed as inhibitors | 1,500 compounds, 4% hits | shares compounds with Giardia FBPA inh-1 | Rabbit muscle FBPA enzyme inhibition, selectivity counter-screen; further: on the % scale 0 is the no-effect control and ±100 the full control effect; nearly all actives have a fitted effect of over 60% in size
GAPDH coupling = qHTS Assay for Inhibitors of Fructose-1,6-bisphosphate Aldolase from Giardia Lamblia: Coupling assay counterscreen confirmation; shares compounds with Giardia FBPA inh-1; GAPDH coupling enzyme counterscreen, biochemical, qHTS; Potency, µM (doses to about 57.5 µM), for inactives: top-dose activity change, negative = inhibition, usual class: inhibitors; 1,500 compounds, 6% hits; AID 2795, 2010; further: on the % scale 0 is the no-effect control and ±100 the full control effect; nearly all actives have a fitted effect of over 55% in size
* = called active by the depositor; ? = inconclusive; . = no result shown; ! = not active in a repeat; [ ] = remark or other dose. Compounds with a hit are over-represented: about 1.4% of the library has one in this group of screens. Unless noted, the call rests on the fitted dose curve; in most records, active means well fitted curve in the direction sought with a large enough effect; inconclusive means small, poorly fitted or top-dose-only effect, or another doubt; inactive means no such curve, though single readings can be large; an effect the other way counts as inactive or inconclusive. Potency means the concentration at half of the fitted maximal effect.

SMILES | AmpC no deterg | SARS PLpro yeast | NS1 inh | Giardia FBPA inh-1 | AmpC inh detg | Giardia growth | Mammalian tox | Giardia FBPA inh-2 | Rabbit FBPA inh | GAPDH coupling
O=C(O)Cn1c2ccccc2c2n[nH]c(=S)nc21 | -8% | 9% | 2% | 8.9µM* | -7% | 19% | -3% | 7% | 4% | 8%
Cc1cc(C)nc(N/N=C/c2ccc(Cl)cc2)n1 | -10% | 0% | 12% | 11µM* | 9% | -23% | 5% | 3% | 2% | -5%
Cc1c(C(=O)O)c(C(=O)O)nc2ccc(N3CCOCC3)cc12 | -12% | 0% | . | 11µM* | -11% | 25% | 8% | ? | -21% | ?
COc1ccc(CN2CCNCC2)c(OC)c1OC | -2% | -7% | -2% | 22µM*! | ? | -4%[10.4 µM] | 4% | -1% | 1% | 19%
COC(=O)c1ccc(OCCOc2ccccc2)cc1 | -4% | -24% | -4% | 2% | 0% | . | . | . | . | .
N#Cc1c(NC(=O)CCC(=O)O)sc2c1CCCCC2 | -17% | 0% | -5% | 16µM* | 0% | -6% | 10% | -18% | -2% | -9%
Cc1cc(NC(=O)c2cccs2)n(-c2nc3ccccc3[nH]2)n1 | -33% | 1% | 0% | -25% | -4% | . | . | . | . | .
O=C(NC1CCSc2ccccc21)c1ccccc1F (stereo not given) | -15% | 3% | -8% | . | 4% | . | . | . | . | .
CCN(CC)S(=O)(=O)c1ccc2c(c1)N(CC(=O)N1CCN(c3cccc(Cl)c3)CC1)C(=O)CO2 | . | . | . | . | 7% | . | . | . | . | .
COc1ccc(CNc2nc3c(c(=O)[nH]c(=O)n3C)n2CCCc2ccccc2)cc1 | -14% | 3% | ? | 3% | -7% | . | . | . | . | .
CSc1nccn1C(=O)c1ccccc1[N+](=O)[O-] | -11% | -5% | 15% | 28µM* | -1% | 11%[10.4 µM] | 9% | -14% | -11% | -10%
COc1ccc(C(=O)Nc2ccccc2C)cc1S(=O)(=O)N1CCOCC1 | -7% | 1% | 2% | . | 6% | . | . | . | . | .
O=C(Nc1cccc(S(=O)(=O)NCc2ccco2)c1)c1cc(-c2ccc(F)cc2)nc2ccccc12 | -39% | -3% | ? | -14% | 1% | . | . | . | . | .
COc1ccc(CCn2c(NN=C3CCCCC3)nc3c2c(=O)[nH]c(=O)n3C)cc1 | 3% | 0% | 2% | 4.5µM* | -11% | -5%[10.4 µM] | -1% | 5.6µM* | ? | 7.9µM*
N#Cc1c(NC(=O)CCC(=O)O)sc2c1CCCC2 | -22% | 2% | -1% | 7% | 0% | . | . | . | . | .
Cc1ccc(N(CC(=O)NC(C)C)C(=O)CCC(=O)Nc2ccccn2)cc1 | -14% | -4% | 1% | 1% | 1% | . | . | . | . | .
COCCOC(=O)c1c(N)n(Cc2ccco2)c2nc3ccccc3nc12 | -13% | 1% | -40% | 7.1µM* | 5% | -5%[38.3 µM] | 7% | -11% | -6% | -9%
CCN1CCN(c2ccc(S(=O)(=O)N3CCOCC3)cc2NC(=O)c2ccccc2SC)CC1 | 74% | -7% | . | . | ? | . | . | . | . | .
COc1cc(C(C)=O)ccc1OCC(=O)Nc1ccc2nc(C)sc2c1 | -25% | -1% | . | . | 3% | . | . | . | . | .
CCc1cc(-c2n[nH]c(=S)n2N)n(C)n1 | -23% | 0% | -6% | 10µM* | -11% | ? | 0% | 1% | 1% | 8%
COc1cccc(N2CCN(C(=O)c3cc4ccc(OC)cc4[nH]3)CC2)c1 | -4% | 0% | 6% | 1% | -11% | . | . | . | . | .
CC(C)(C)NCCOc1ccc(Br)cc1 | -14% | -5% | 0% | -15% | 1% | . | . | . | . | .
O=C(NC(=S)Nc1ccccn1)c1cncc(Br)c1 | -11% | 17% | 7% | -26% | ? | . | . | . | . | .
S=C(Nc1cccc(Cl)c1)Nc1cccc2cnccc12 | -37% | -74% | -29% | 0.25µM* | 4% | 12%[38.3 µM] | 10% | ? | ? | 25µM*
COc1ccc(-c2nnc(NC(=O)c3ccccc3C)o2)cc1 | -30% | -5% | -58% | 16µM* | -5% | ? | -15% | -1% | -6% | -10%
SMILES | AmpC no deterg | SARS PLpro yeast | NS1 inh | Giardia FBPA inh-1 | AmpC inh detg | Giardia growth | Mammalian tox | Giardia FBPA inh-2 | Rabbit FBPA inh | GAPDH coupling
O=C(O)CC1OCC=C2CN3CCC45C6=CC(=O)C(=O)C([N+](=O)[O-])=C6NC4C1C2CC35 (stereo not given) | -2% | -2% | 4% | 1.3µM* | -6% | 13µM* | -11% | 4.5µM* | 8.9µM* | 4µM*
Cc1ccc(C=C2C(Cl)=C(Cl)C(Cl)=C2Cl)cc1 | 16µM* | 0% | 8% | 16µM* | -1% | -10%[10.4 µM] | 9% | 2% | 9% | 15%
CCN(C(=O)c1cc2c(=O)n3cccc(C)c3nc2n1CCCOC)C1CCCCC1 | 118% | -8% | -55% | . | -4% | . | . | . | . | .
COc1ccc(OCc2nn[nH]n2)cc1 | -18% | 16% | 12% | 25µM* | -14% | ? | -6% | 12% | 7% | 22%
C/C(=N/O)c1ccccn1 | -12% | -5% | 1% | 3.2µM* | ? | 0%[38.3 µM] | -19% | -21% | 13% | ?
Cc1nc(COC(=O)c2cc(O)c3ccccc3c2O)cs1 | -33% | -7% | . | 20µM* | -10% | -13%[10.4 µM] | -6% | ? | ? | ?
CCOC(=O)c1c(-c2ccccc2)csc1NC(=O)C(C)NCCCN1CCOCC1 (stereo not given) | 168% | -2% | . | 18µM* | 2% | 4.5µM* | -2% | -6% | -4% | -3%
Cc1ccc(Cn2c(C3CCCN3c3nc(C)cs3)nc3cc(C(F)(F)F)ccc32)cc1 (stereo not given) | 92% | -24% | -73% | 28µM* | -6% | 12% | -10% | 3% | 2% | 12%
CC1CC1C(=O)Nc1nc(-c2cccs2)c(-c2cccs2)s1 (stereo not given) | -34% | -47% | -8% | -8% | ? | . | . | . | . | .

Screens from PubChem BioAssay.
